tested on: INSR; details: concentration: 1 μM, replicates: in singlicate; n = 1
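Further: KINOMEscan kinase panel screen.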

Compound	%Inh
COc1cc2ncnc(Nc3ccc(OCc4ccccc4Br)c(Cl)c3)c2cc1OC.Cl [GI261590]	0%
CSc1nn2c(=O)cc(N3CCOCC3)nc2n1Cc1cccc(Cl)c1Cl [GSK2347225]	17%
Fc1cccc(COc2ccc(Nc3ncnc4sc(-c5ccc[nH]5)cc34)cc2Cl)c1 [GW707818]	13%
Cl.O=S(=O)(c1cccc(F)c1)c1ccc(Nc2ncnc3cc(Br)sc23)cc1Cl [GSK306886]	13%
CN1c2ccc(-c3ccc(C(=O)NCCO)cc3)cc2-c2[nH]ncc2S1(=O)=O	0%
Nc1nc(-c2ccc3c(N)n[nH]c3c2)cc(N2CCCCC2)n1 [GSK2228768]	1%
Cn1ccc2ncnc(Oc3ccc(NC(=O)Nc4cccnc4)c(Cl)c3)c21	6%
Clc1cc(Nc2ncnc3cc[nH]c23)ccc1OCc1ccccn1	3%
Cl.Cl.c1ccc(-c2cc3ccncc3cc2OC2CCNCC2)cc1 [GSK1122999]	0%
Fc1ccc(Nc2nccc(-c3c(-c4ccc(Cl)cc4)nn4ncccc34)n2)cc1F [GW829058]	19%
C[C@H]1CC[C@@H](C(=O)Nc2ccccc2)CN1c1cc(-c2ccc3c(N)n[nH]c3c2)nc(N)n1 [GSK2283293]	0%
FC(F)(F)c1cc(Nc2nccc(-c3c(-c4ccc(Cl)cc4)nn4ncccc34)n2)ccc1Cl [GW829351]	0%
FC(F)(F)c1ccc(-c2cc(-c3c[nH]nc3-c3ccccn3)ccn2)cc1 [GW599550]	0%
Nc1nc(-c2cccnc2)c(-c2ccnc3ccccc23)s1 [GW684083]	2%
Cl.c1ccc(Cn2ncc3cc(Nc4ncnc5ccccc45)ccc32)cc1 [GW273749]	3%
O=C(NCCCN1CCCC1=O)c1cnc(NCc2cc(Cl)ccc2Cl)nc1NC1CCNCC1	0%
Cc1ccc(O)cc1Nc1cc(C(F)(F)F)nc2ccc(-c3ccncc3)cc12 [GW630823]	0%
C[C@@H]1CCN(C(=O)CO)C[C@@H]1N(C)c1ncnc2[nH]ccc12	0%

Compound	%Inh
COc1ccc(NC(=O)Nc2ccc(C)c(-c3ccc(C(=O)Nc4ccncc4)cc3)c2)cc1 [GSK1398475]	30%
O=c1cc(N2CCOCC2)nc2n(Cc3cccc(Cl)c3)ccn12 [GSK2296823]	0%
CC(C)N1CCC(n2cnc(-c3ccc(F)cc3)c2-c2ccnc(N)n2)CC1 [SB-223132]	0%
Clc1cccc(-c2nc(Nc3ccncc3)c3ccccc3n2)c1 [GW873004]	0%
COC(=O)c1c(-c2ccccc2)c2cc(Cl)ccc2c(=O)n1Cc1ccc(S(C)(=O)=O)cc1	5%
Oc1ccc2ncnc(Nc3ccc(OCc4ccccc4)cc3)c2c1 [GI262866]	0%
COc1cc2c(Nc3cccc(NC(=O)c4ccccc4)c3)ncnc2cc1OCCCN1CCOCC1 [GSK223810]	10%
CCc1nc(-c2cccc(C)c2)c(-c2ccnc(NC(=O)c3ccccc3)c2)s1	29%
Clc1ccc(-c2cc(-c3c[nH]nc3-c3ccccn3)ccn2)cc1 [GW681251]	0%
Nc1nc(-c2ccc3c(N)n[nH]c3c2)cc(N2CCC[C@@H](C(=O)Nc3ccccc3)C2)n1.O=C(O)C(F)(F)F.O=C(O)C(F)(F)F [GSK2288359]	9%
CCn1c(-c2ccncc2)nc2cnccc21 [SB-735216]	7%
Cn1ccc2ncnc(Nc3ccc(Oc4cccc(Cl)c4)c(Cl)c3)c21	16%
Fc1ccc(-c2ncn(CCCNCc3ccccc3)c2-c2ccncc2)cc1	0%
CC(C)(C)OC(=O)NC1CCCN(c2cc(-c3ccc4c(N)n[nH]c4c3)nc(N)n2)C1 (stereo not shown) [GSK2286096]	0%
CC(=O)Nc1n[nH]c2ncc(-c3ccccc3)cc12 [SB-548492]	0%
COc1ccc(Nc2nccc(N3CCC(NC(=O)Nc4ccc5c(c4)OCO5)C3)n2)cc1 (stereo not shown) [GSK1379745]	0%
CN1CCC(n2cnc(-c3ccc(F)cc3)c2-c2ccnc(NC3CCNCC3)n2)CC1 [SB-229482]	0%

tested on: IRAK1; details: concentration: 1 μM, replicates: in singlicate; n = 1

Compound	%Inh
COc1cc2ncnc(Nc3ccc(OCc4ccccc4Br)c(Cl)c3)c2cc1OC.Cl [GI261590]	32%
CSc1nn2c(=O)cc(N3CCOCC3)nc2n1Cc1cccc(Cl)c1Cl [GSK2347225]	0%
Fc1cccc(COc2ccc(Nc3ncnc4sc(-c5ccc[nH]5)cc34)cc2Cl)c1 [GW707818]	20%
Cl.O=S(=O)(c1cccc(F)c1)c1ccc(Nc2ncnc3cc(Br)sc23)cc1Cl [GSK306886]	32%
CN1c2ccc(-c3ccc(C(=O)NCCO)cc3)cc2-c2[nH]ncc2S1(=O)=O	14%
Nc1nc(-c2ccc3c(N)n[nH]c3c2)cc(N2CCCCC2)n1 [GSK2228768]	0%
Cn1ccc2ncnc(Oc3ccc(NC(=O)Nc4cccnc4)c(Cl)c3)c21	0%
Clc1cc(Nc2ncnc3cc[nH]c23)ccc1OCc1ccccn1	6%
Cl.Cl.c1ccc(-c2cc3ccncc3cc2OC2CCNCC2)cc1 [GSK1122999]	56%
Fc1ccc(Nc2nccc(-c3c(-c4ccc(Cl)cc4)nn4ncccc34)n2)cc1F [GW829058]	24%
C[C@H]1CC[C@@H](C(=O)Nc2ccccc2)CN1c1cc(-c2ccc3c(N)n[nH]c3c2)nc(N)n1 [GSK2283293]	0%
FC(F)(F)c1cc(Nc2nccc(-c3c(-c4ccc(Cl)cc4)nn4ncccc34)n2)ccc1Cl [GW829351]	0%
FC(F)(F)c1ccc(-c2cc(-c3c[nH]nc3-c3ccccn3)ccn2)cc1 [GW599550]	25%
Nc1nc(-c2cccnc2)c(-c2ccnc3ccccc23)s1 [GW684083]	42%
Cl.c1ccc(Cn2ncc3cc(Nc4ncnc5ccccc45)ccc32)cc1 [GW273749]	0%
O=C(NCCCN1CCCC1=O)c1cnc(NCc2cc(Cl)ccc2Cl)nc1NC1CCNCC1	37%
Cc1ccc(O)cc1Nc1cc(C(F)(F)F)nc2ccc(-c3ccncc3)cc12 [GW630823]	0%
C[C@@H]1CCN(C(=O)CO)C[C@@H]1N(C)c1ncnc2[nH]ccc12	0%

Compound	%Inh
COc1ccc(NC(=O)Nc2ccc(C)c(-c3ccc(C(=O)Nc4ccncc4)cc3)c2)cc1 [GSK1398475]	0%
O=c1cc(N2CCOCC2)nc2n(Cc3cccc(Cl)c3)ccn12 [GSK2296823]	60%
CC(C)N1CCC(n2cnc(-c3ccc(F)cc3)c2-c2ccnc(N)n2)CC1 [SB-223132]	0%
Clc1cccc(-c2nc(Nc3ccncc3)c3ccccc3n2)c1 [GW873004]	7%
COC(=O)c1c(-c2ccccc2)c2cc(Cl)ccc2c(=O)n1Cc1ccc(S(C)(=O)=O)cc1	11%
Oc1ccc2ncnc(Nc3ccc(OCc4ccccc4)cc3)c2c1 [GI262866]	0%
COc1cc2c(Nc3cccc(NC(=O)c4ccccc4)c3)ncnc2cc1OCCCN1CCOCC1 [GSK223810]	0%
CCc1nc(-c2cccc(C)c2)c(-c2ccnc(NC(=O)c3ccccc3)c2)s1	14%
Clc1ccc(-c2cc(-c3c[nH]nc3-c3ccccn3)ccn2)cc1 [GW681251]	43%
Nc1nc(-c2ccc3c(N)n[nH]c3c2)cc(N2CCC[C@@H](C(=O)Nc3ccccc3)C2)n1.O=C(O)C(F)(F)F.O=C(O)C(F)(F)F [GSK2288359]	0%
CCn1c(-c2ccncc2)nc2cnccc21 [SB-735216]	6%
Cn1ccc2ncnc(Nc3ccc(Oc4cccc(Cl)c4)c(Cl)c3)c21	27%
Fc1ccc(-c2ncn(CCCNCc3ccccc3)c2-c2ccncc2)cc1	24%
CC(C)(C)OC(=O)NC1CCCN(c2cc(-c3ccc4c(N)n[nH]c4c3)nc(N)n2)C1 (stereo not shown) [GSK2286096]	0%
CC(=O)Nc1n[nH]c2ncc(-c3ccccc3)cc12 [SB-548492]	0%
COc1ccc(Nc2nccc(N3CCC(NC(=O)Nc4ccc5c(c4)OCO5)C3)n2)cc1 (stereo not shown) [GSK1379745]	11%
CN1CCC(n2cnc(-c3ccc(F)cc3)c2-c2ccnc(NC3CCNCC3)n2)CC1 [SB-229482]	20%

Reference: publication PMC5540273 (PLoS ONE, 2017)
